# In the library only some 0.51% were active in any assay of this set; here they are far more common.
# E coli growth-1: bacterial growth inhibition, counter-screen for AddAB inhibitors; inhibition, % at 11.9 µM; E. coli V3065 growth, OD600 absorbance, 18 h; 0.27% of 330,000 active;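 active = inhibition above the campaign's mean inhibition across all tested compounds plus 3 SD, cut at about 9.9% in these data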;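 also: uninfected addAB+ strain grown without phage in ampicillin broth; 0% = DMSO wells and 100% = ciprofloxacin 0.95 µg/ml wells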
# AddAB inh: less growth of phage-infected E. coli with AddAB; 0.29% of 330,000 active; E. coli expressing H. pylori AddAB, absorbance growth; inhibition, % at 11.9 µM; in the data active = inhibition above about 12%;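 also: 0% = vehicle wells of infected cells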
# Tat transport: blocks Tat-dependent protein export in E. coli; E. coli MC4100 TorA-mCherry Tat export, fluorescence; inhibition, % at 10 µM; 0.036% of 340,000 active; AID 488895;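 active = mean replicate inhibition at least 50% and at least half of replicates individually reaching 50%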;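 also: exported cargo escapes ClpAP degradation while cytoplasmic cargo is degraded and loses fluorescence; 0% = median of neutral control wells and 100% = median of NaSCN control wells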
# phage Ecoli inh: E. coli growth loss with phage present. 0.26% of 360,000 active. inhibition, % at 11.9 µM. growth absorbance; in the data active = inhibition above about 11%
# E coli growth-2: E. coli growth inhibition. Escherichia coli growth, OD600, 23 h; hits give low values. OD600 absorbance (concentration not given with the values). 0.21% of 330,000 active;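 active = OD600 absorbance below the run mean of sample wells minus 3.6 SD, in any replicate, cut at about 0.56 in these data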
# Numbers without * were called inactive; i = inactive; ? = inconclusive; / = no result shown.
SMILES,E coli growth-1,AddAB inh,Tat transport,phage Ecoli inh,E coli growth-2
C[C@H]1COc2c(C3(N)CC3)c(F)cc3c(=O)c(C(=O)O)cn1c23,102*,100*,/,/,/
O=C(COC(=O)C=Cc1cccs1)NC(=O)Cc1ccccc1,/,/,/,/,0.71
Cc1ccc(NC(=O)NCC2CC2(Cl)Cl)cc1 (stereo unspecified),2,1,-11,3,/
CC1CC1C(=O)Nc1nc(-c2ccc(Cl)s2)cs1 (stereo unspecified),1,3,3,10,0.71
Cc1nnc(SCC2=C(C(=O)O)N3C(=O)C(NC(=O)Cn4nc(C(F)F)cc4C)C3SC2)s1 (stereo unspecified),-1,3,-7,4,0.49*
CCN(Cc1ccccc1)c1ccc(C=NN=C(N)N)cc1,/,/,/,/,0.5*
Cc1cc(CNC(=O)C2(C(F)(F)F)CC(=CCc3ccccc3)CCCO2)nn1C (stereo unspecified),/,/,/,/,0.7
CCC1=C(OC(=O)N(CC)CC)N2C(=O)OC(=NCCc3c[nH]c4ccccc34)[C@]2(C)C2C1=CCC1C(=O)N(CC(=O)OC)C(=O)C12 (stereo partly specified),/,/,/,/,0.7
Cc1ccc(NC(=O)Nc2cccc([N+](=O)[O-])c2)cc1F,3,4,0,10,0.48*
Cc1ccc(-n2[nH]c(C)c(C=Nc3ccc(S(=O)(=O)Nc4nccs4)cc3)c2=O)cc1C,8,11,-6,9,0.64
Fc1cccc(NC(=S)Nc2ccc(Br)cc2)c1,0,2,-12,7,0.49*
N=C(N)c1ccc(/C=C/c2ccc(C(=N)N)cc2O)cc1,4,6,76*,7,0.66
Cc1ccc(NC(=O)C2CCCN(c3ncccn3)C2)cc1F (stereo unspecified),9.8*,7,-4,1,0.63
O=C(Nc1ccc(Cl)cc1)Nc1ccc2c(c1)N1CCN=C1S2,3,1,4,8,0.5*
O=[N+]([O-])c1nn(-c2ccccc2)n(O)c1=NC1CCN(Cc2ccccc2)CC1,10*,8,4,5,0.59
CCNC(=S)NNC(=O)c1ccccn1,0,4,-19,-1,0.58
Cc1cnnn1-c1ccc(C(=O)CCl)cc1,2,3,-16,2,0.51*
Cc1cc(C(=O)N2C(C)CCCC2C)no1 (stereo unspecified),-1,0,7,2,0.66
NC(N)=N/N=C/c1ccccc1Cl,13*,i,-3,i,/
CC(C)n1ncc2c(C(=O)N3CCN(Cc4ccc(Br)s4)CC3)cc(C3CC3)nc21,-3,0,53*,2,0.7
O=C(O)CN1C(=O)/C(=C\c2cc([N+](=O)[O-])ccc2OCc2ccccc2Cl)SC1=S,-1,3,3,2,0.54*
CCN1C(=O)C2C(c3ccc(-c4ccc(OC)cc4)c(OC)c3)N[C@@](CC(C)C)(C(=O)OC)C2C1=O (stereo partly specified),/,/,/,/,0.72
CC=C(C)C(=O)OC1c2c(ccc3ccc(=O)oc23)OC(C)(C)C1OC(C)=O (stereo unspecified),/,/,/,/,0.68
CCc1cccc2c(C(=O)COC(=O)c3ccccc3)c[nH]c12,1,2,1,3,0.09*
NC(N)=NN=Cc1ccc(OCc2ccccc2)c(OCc2ccccc2)c1,/,/,/,/,0.069*
SMILES,E coli growth-1,AddAB inh,Tat transport,phage Ecoli inh,E coli growth-2
CC(=NO)c1cc(Cl)cc(Cl)c1O,/,/,/,/,0.59
CC(C)C1CN=C2N(CCNC(=O)CCC3CCCCC3)C(Cc3ccc(O)cc3)CN21 (stereo unspecified),/,/,/,/,0.68
O=C(O)c1ccccc1SSc1ccccc1C(=O)O,13*,10,7,2,0.68
O=C(c1cccs1)N1CCN(CC=Cc2ccccc2)CC1,/,/,/,/,0.67
COc1cccc(C=NNc2ccc([N+](=O)[O-])cn2)c1O,/,/,/,/,0.41*
CN1C(=O)C2C[C@@]3([C@@]45CC6C(=O)N(C)C(Cc7ccccc7)C(=O)N6C4Nc4ccccc45)c4ccccc4NC3N2C(=O)C1Cc1ccccc1 (stereo partly specified),/,/,/,/,0.72
NC(N)=NN=Cc1ccc(OCc2ccc(Cl)cc2)cc1,/,/,/,/,0.045*
CCN1CSC(=S)N(Cc2ccc(OC)cc2)C1,0,1,-30,0,0.5*
COc1ccc(CNC(=O)c2ccc(C)o2)cc1,10*,9,-16,9,0.62
CC=CC=CC(=O)Nc1cccc(C2=NOC3(C2)CC(C(N)=O)N(C(=O)C2CCC(=O)N2)C3)c1 (stereo unspecified),/,/,/,/,0.7
O=C1c2cc(Br)ccc2N(Cc2ccc(Br)cc2)S(=O)(=O)C1c1cc(Cl)c(Cl)cc1[N+](=O)[O-] (stereo unspecified),12*,10,-2,/,/
COc1cc(C2Nc3cc(Cl)c(S(N)(=O)=O)cc3S(=O)(=O)N2)cc(OC)c1OC (stereo unspecified),5,1,-2,4,0.75
O=C(Nc1ccccc1)Nc1ccc2nnsc2c1,6,8,-5,9,0.4*
CCOC(=O)C(CC)Sc1nc2c(cnn2-c2ccc(F)cc2)c(=O)[nH]1 (stereo unspecified),0,1,2,1,0.64
C#CCOCCOCCOCCNc1nc(N2CCN(C(=O)C(CCCCN)n3cc(C(N)CC(C)C)nn3)CC2)nc(N2CCN(C(=O)C(Cc3ccc(O)cc3)n3cc(C(N)C(C)CC)nn3)CC2)n1 (stereo unspecified),/,/,/,/,0.69
CNCC(Cc1ccccc1)NCC(Cc1cccc2ccccc12)NCCc1ccc(C)cc1 (stereo unspecified),/,/,/,/,0.048*
COC1C=CO[C@@]2(C)Oc3c(C)c(O)c4c(O)c(c(C=NN5CCN(C6CCCC6)CC5)c(O)c4c3C2=O)NC(=O)C(C)=CC=CC(C)C(O)C(C)C(O)C(C)C(OC(C)=O)C1C (stereo partly specified),/,/,/,/,0.07*
CCN(c1ccccc1)S(=O)(=O)c1ccc(Cl)c(C(=O)O)c1,-2,-1,-5,-2,0.55*
O=C(Nc1ccccc1)Nc1ccc2snnc2c1,5,6,3,5,0.57
COc1ccc(NC(=O)Nc2ccc3c(c2)C(=O)N(C(C)CO)CC(C)C(CN(C)S(C)(=O)=O)O3)cc1 (stereo unspecified),/,/,/,/,0.62
CCCCCCCCCCCCCCCC[n+]1ccc(/C=N/O)cc1,0,0,-12,3,/
CCCCCCCCCCCCCCCC[N+](C)(C)CC,-2,-2,13,2,0.061*
COc1ccc(C(N)=NOC(=O)C=Cc2ccccc2)cc1,/,/,/,/,0.72
CCn1cc(C(=O)O)c(=O)c2cc(OC)ccc21,3,10,-1,-1,0.53*
Clc1cc2cccnc2c2ccccc12,2,3,4,2,0.68
COc1ccccc1CN1C(=O)C2Cc3c([nH]c4ccccc34)C(C)(C)N2C1=O (stereo unspecified),/,/,/,/,0.66
C=CC(C)N(Cc1ccc(OC)cc1)S(=O)(=O)N(Cc1ccccc1)C(C=C)C(C)C (stereo unspecified),/,/,/,/,0.68
C(=C\c1nc2ccccc2[nH]1)/c1ccccc1,-2,1,4,2,0.53*
CCCCCCCCCCCCCCCC[n+]1cccc(C(=O)N(CC)CC)c1,-4,-16,?,4,0.43*

# Screens as filed in PubChem.
